About 500 (1.3%) of roughly 39,000 compounds were called active. Many of the other results were omitted from the sample, so actives are more common in it than they were.
system: S. aureus RN4220; experiment: growth inhibition call (relative growth <= 0.2); details: 50 µM

Row | Structure (SMILES) | growth inhibition call
1 | CC1=C(C(=O)O)N2C(=O)[C@@H](NC(=O)[C@@H](N)c3ccccc3)[C@H]2SC1 | inactive
2 | Cc1ccc2nc([C@H](N)C(C)C)[nH]c2c1 | inactive
3 | Cc1cc(O)c(C=O)c(O)c1C(=O)O | inactive
4 | C[C@@]1(F)[C@H](O)[C@@H](CO)O[C@H]1n1ccc(N)nc1=O | inactive
5 | C[C@@H]1CN([C@H](C)CO)C(=O)Cc2cc(NS(=O)(=O)c3cn(C)cn3)ccc2O[C@H]1CN(C)S(=O)(=O)c1ccccc1 | inactive
6 | CN1C(=O)c2cc(NC(=O)Nc3ccccc3F)ccc2OC[C@@H]2O[C@@H](CC(=O)NCc3ccc(-c4ccccc4)cc3)CC[C@H]21 | inactive
7 | COc1cc(C(C)=O)ccc1O | inactive
8 | CC(C)(C)Cc1ccc(OCCCC(=O)O)c(CC(C)(C)C)c1 | active
9 | Cc1ccc(S(=O)(=O)N(C)C[C@H]2Oc3c(NC(=O)C4CC4)cccc3C(=O)N([C@@H](C)CO)C[C@@H]2C)cc1 | inactive
10 | Cc1ccc(S(=O)(=O)Nc2ccc3c(c2)C(=O)N([C@H](C)CO)C[C@@H](C)[C@H](CN(C)Cc2ccc(C(F)(F)F)cc2)O3)cc1 | inactive
11 | C[C@H](CO)N1C[C@H](C)[C@H](CN(C)Cc2ccc(C(=O)Nc3ccccc3N)cc2)Oc2c(NC(=O)NC3CCCCC3)cccc2C1=O | inactive
12 | O=C1OC(c2cc(I)c(O)c(I)c2)(c2cc(I)c(O)c(I)c2)c2ccccc21 | inactive
13 | CSc1c(-c2ccc(Cl)cc2)[nH]c2ccccc12 | active
14 | C[C@@H]1CCCCO[C@@H](CN(C)Cc2ccc(C(=O)O)cc2)[C@@H](C)CN([C@H](C)CO)C(=O)c2cc(NS(=O)(=O)c3ccc(Cl)cc3)ccc2O1 | inactive
15 | C[C@@H]1CN([C@@H](C)CO)C(=O)CCCn2nncc2CO[C@@H]1CN(C)C(=O)Nc1cccc(C(F)(F)F)c1 | inactive
16 | Cc1ccc(-c2noc([C@H](C)c3ccc(CC(C)C)cc3)n2)cc1 | inactive
17 | C[C@H]1CN([C@@H](C)CO)C(=O)c2c(c3ccccc3n2C)-c2ccccc2CO[C@@H]1CN(C)Cc1ccc(C(=O)O)cc1 | inactive
18 | CN(C)CC#Cc1ccc([C@H]2[C@@H](CO)N3CCCCN(C(=O)CN(C)C)C[C@@H]23)cc1 | inactive
19 | C[C@@H]1CN([C@H](C)CO)C(=O)Cc2cc(NC(=O)Cn3cnnn3)ccc2O[C@@H]1CN(C)S(=O)(=O)c1ccccc1 | inactive
20 | CC(C)=CCC[C@]1(C)[C@@H](CC=C(C)C)C[C@]2(CC=C(C)C)C(=O)C(CC=C(C)C)=C(O)[C@@]1(C(=O)C(C)C)C2=O | active
21 | COc1ccc(CN(C)C[C@@H]2Oc3ccc(NS(C)(=O)=O)cc3CC(=O)N([C@@H](C)CO)C[C@H]2C)cc1 | inactive
22 | CC(=O)N(C)C[C@H]1Oc2ncc(C#C[C@H](C)O)cc2C(=O)N([C@H](C)CO)C[C@H]1C | inactive

Row | Structure (SMILES) | growth inhibition call
23 | CN[C@@H]1[C@H](O[C@H]2[C@H](O[C@H]3[C@H](O)[C@@H](O)[C@H](NC(=N)N)[C@@H](O)[C@@H]3NC(=N)N)O[C@@H](C)[C@]2(O)C=O)O[C@@H](CO)[C@H](O)[C@H]1O | inactive
24 | CN1C=C(C(=O)OCCS(C)(=O)=O)C(C(=O)OCCS(C)(=O)=O)=CC(CCCO)=C[C@@H]1C1CC1 | inactive
25 | C[C@H]1CCCCO[C@H](CN(C)C(=O)Nc2ccccc2)[C@@H](C)CN([C@@H](C)CO)C(=O)c2cc(NC(=O)Cc3ccccc3)ccc2O1 | inactive
26 | Cc1cc(OCCCS(C)(=O)=O)cc(C)c1-c1cccc(COc2ccc3c(c2)OC[C@H]3CC(=O)O)c1 | active
27 | O=C1NCc2ccccc21 | inactive
28 | NNCCc1ccccc1.O=S(=O)(O)O | inactive
29 | COCC(=O)N1C[C@H](C)[C@H](OC)CN(C)C(=O)c2ccc(NC(=O)Nc3cccc(F)c3)cc2OC[C@H]1C | inactive
30 | Cc1ccc(S(=O)(=O)Nc2cccc3c2O[C@H](CN(C)Cc2ccc(C(F)(F)F)cc2)[C@H](C)CN([C@@H](C)CO)C3=O)cc1 | inactive
31 | C[C@@H]1CN([C@H](C)CO)C(=O)Cc2cc(NC(=O)C3CCCCC3)ccc2O[C@@H]1CN(C)Cc1ccc(C(F)(F)F)cc1 | inactive
32 | COc1ccc(S(=O)(=O)N(C)C[C@@H]2Oc3cc(C4=CCCC4)ccc3S(=O)(=O)N([C@@H](C)CO)C[C@H]2C)cc1 | inactive
33 | C[C@@H](O)COC[C@H]1O[C@@H]2O[C@H]3[C@H](O)[C@@H](O)[C@@H](O[C@H]4[C@H](O)[C@@H](O)[C@@H](O[C@H]5[C@H](O)[C@@H](O)[C@@H](O[C@H]6[C@H](O)[C@@H](O)[C@@H](O[C@H]7[C@H](O)[C@@H](O)[C@@H](O[C@H]8[C@H](O)[C@@H](O)[C@@H](O[C@H]1[C@H](O)[C@H]2O)O[C@@H]8COC[C@@H](C)O)O[C@@H]7COC[C@@H](C)O)O[C@@H]6COC[C@@H](C)O)O[C@@H]5COC[C@@H](C)O)O[C@@H]4COC[C@@H](C)O)O[C@@H]3COC[C@@H](C)O | inactive
34 | NCC1OC(OC2C(N)CC(N)C(OC3OC(CO)C(O)C(N)C3O)C2O)C(N)CC1O (centres undefined) | active
35 | COc1ccc2cc(-c3cc(-c4cc(Cl)cc(Cl)c4)nn3[C@@H](C)c3ccc(C(=O)NCCC(=O)O)cc3)ccc2c1 | inactive
36 | NCCCCCNC(=O)[C@@H]1C[C@@H]2C(=O)N[C@@H](CCCCN)C(=O)N2[C@@H]1c1cccc(OCCO)c1 | inactive
37 | C[C@H](CO)N1C[C@H](C)[C@H](CN(C)S(=O)(=O)c2ccc3ccccc3c2)OCc2cnnn2CCCC1=O | inactive
38 | C[C@@H]1CN([C@H](C)CO)C(=O)c2cc(/C=C/c3ccccc3)cnc2O[C@@H]1CN(C)C(=O)C1CCOCC1 | inactive
39 | Cc1noc(C)c1NC(=O)Nc1ccc2c(c1)CC(=O)N([C@@H](C)CO)C[C@@H](C)[C@@H](CN(C)S(C)(=O)=O)O2 | inactive
40 | O=C(Nc1ccc(Br)cc1)c1ccc(N2C(=O)c3ccc(C(=O)Nc4ccc(Br)cc4)cc3C2=O)cc1 | inactive
41 | CS(=O)(=O)N1C[C@H](NC(=O)C2CC2)[C@H]2OCCC[C@H]21 | inactive
42 | FC(F)(F)c1cc(NC(=S)Nc2ccc(Br)cc2-c2nn[nH]n2)cc(C(F)(F)F)c1 | active
43 | C[C@H]1CN([C@@H](C)CO)C(=O)c2cccc(NC(=O)Nc3ccc(C(F)(F)F)cc3)c2O[C@@H]1CN(C)C(=O)Nc1ccc(C(F)(F)F)cc1 | inactive
44 | Cc1ccc(-c2c[nH]c(=S)[nH]2)cc1 | inactive

Row | Structure (SMILES) | growth inhibition call
45 | O=C(C[C@@H]1CC[C@H]2[C@@H](COC[C@H](O)CN2C(=O)Nc2ccc(Cl)c(Cl)c2)O1)NCc1ccncc1 | active
46 | COc1ccc(S(=O)(=O)Nc2ccc3c(c2)CC(=O)N([C@H](C)CO)C[C@@H](C)[C@H](CN(C)S(=O)(=O)c2ccc(F)cc2)O3)cc1 | inactive
47 | CCCN(CCC)[NH2+][O-] | inactive
48 | CN1C(=O)c2cc(NS(C)(=O)=O)ccc2OC[C@H]2O[C@@H](CC(=O)N3CCOCC3)CC[C@H]21 | inactive
49 | COc1cc(Cc2cc3c(c(CCc4ccccc4)n2)[Si](C(C)C)(C(C)C)OC3)cc(OC)c1OC | inactive
50 | OC[C@H]1O[C@H]2O[C@@H]3[C@@H](O)[C@H](O)[C@H](O[C@@H]4[C@@H](O)[C@H](O)[C@H](O[C@@H]5[C@@H](O)[C@H](O)[C@H](O[C@@H]6[C@@H](O)[C@H](O)[C@H](O[C@@H]7[C@@H](O)[C@H](O)[C@H](O[C@@H]8[C@@H](O)[C@H](O)[C@H](O[C@@H]1[C@@H](O)[C@@H]2O)O[C@@H]8CO)O[C@@H]7CO)O[C@@H]6CO)O[C@@H]5CO)O[C@@H]4CO)O[C@@H]3CO | inactive
51 | CC[C@H]1OC(=O)[C@H](C)[C@@H](O[C@H]2C[C@@](C)(OC)[C@@H](O)[C@H](C)O2)[C@H](C)[C@@H](O[C@@H]2O[C@H](C)C[C@H](N(C)C)[C@H]2O)[C@](C)(O)C[C@@H](C)[C@@H]2N[C@@H](COCCOC)O[C@H]([C@H]2C)[C@]1(C)O | active
52 | O=C([C@H]1[C@H](CO)[C@H]2Cn3c(cccc3=O)[C@@H]1N2CC1CCCC1)N1CCOCC1 | inactive
53 | Cn1cnc(CCNC(=O)C[C@H]2CC[C@@H]3[C@H](COC[C@@H](O)CN3C(=O)Nc3ccc(C(F)(F)F)cc3)O2)c1 | inactive
54 | Cc1noc(C)c1NC(=O)N(C)C[C@H]1Oc2ccc(NS(=O)(=O)c3c(C)noc3C)cc2CC(=O)N([C@H](C)CO)C[C@H]1C | inactive
55 | CN(c1ncccc1CNc1nc(Nc2ccc3c(c2)CC(=O)N3)ncc1C(F)(F)F)S(C)(=O)=O | inactive
56 | NCC[C@H]1CC[C@@H](NC(=O)Nc2ccc(F)cc2)[C@@H](CO)O1 | inactive
57 | C[C@@H]1CN([C@@H](C)CO)C(=O)c2cc(NC(=O)Nc3ccc(C(F)(F)F)cc3)ccc2O[C@@H](C)CCCCO[C@H]1CN(C)S(=O)(=O)c1cn(C)cn1 | inactive
58 | Cc1nnc(NCCc2ccccc2)n(N)c1=O | inactive
59 | C[C@@H]1CCCCO[C@@H](CN(C)C(=O)c2ccccc2)[C@H](C)CN([C@@H](C)CO)C(=O)c2cc(NC(=O)Nc3cccc4ccccc34)ccc2O1 | inactive
60 | CC1(C)S[C@@H]2[C@H](NC(=O)C3(N)CCCCC3)C(=O)N2[C@H]1C(=O)O | active
61 | O=C1OCCN1N=Cc1ccc([N+](=O)[O-])o1 | active
62 | C1CCC(C(CC2CCCCN2)C2CCCCC2)CC1.O=C(O)C=CC(=O)O (centres undefined) | active
63 | NC(Cc1c[nH]c2ccccc12)C(=O)O (centres undefined) | inactive
64 | C[C@H]1CN([C@@H](C)CO)C(=O)Cc2cc(NS(=O)(=O)c3cn(C)cn3)ccc2O[C@H]1CN(C)C(=O)NC1CCCCC1 | inactive

From the antibiotic and cytotoxicity screens of Wong et al. (2023)
